Reference: the supplement of paper PMC11732987, “Enantioselective OTUD7B fragment discovery through chemoproteomics screening and high-throughput optimisation” (Communications Chemistry, 2025)

Experiments:
Test in all cases: log2 ratio of Biotin-Ahx-Ub-VS probe labelling (fragment/DMSO); higher = less target engagement (more negative = stronger competition), active = hit call of the paper (q ≤ 0.05, log2 ratio ≤ -1)
Details in all cases: compound concentration: 200 uM; treatment time: 3 h
USP34 = USP34 (UniProt Q70CQ2)
Sequence of USP34 (Q70CQ2 whole entry, the tested form may be a part): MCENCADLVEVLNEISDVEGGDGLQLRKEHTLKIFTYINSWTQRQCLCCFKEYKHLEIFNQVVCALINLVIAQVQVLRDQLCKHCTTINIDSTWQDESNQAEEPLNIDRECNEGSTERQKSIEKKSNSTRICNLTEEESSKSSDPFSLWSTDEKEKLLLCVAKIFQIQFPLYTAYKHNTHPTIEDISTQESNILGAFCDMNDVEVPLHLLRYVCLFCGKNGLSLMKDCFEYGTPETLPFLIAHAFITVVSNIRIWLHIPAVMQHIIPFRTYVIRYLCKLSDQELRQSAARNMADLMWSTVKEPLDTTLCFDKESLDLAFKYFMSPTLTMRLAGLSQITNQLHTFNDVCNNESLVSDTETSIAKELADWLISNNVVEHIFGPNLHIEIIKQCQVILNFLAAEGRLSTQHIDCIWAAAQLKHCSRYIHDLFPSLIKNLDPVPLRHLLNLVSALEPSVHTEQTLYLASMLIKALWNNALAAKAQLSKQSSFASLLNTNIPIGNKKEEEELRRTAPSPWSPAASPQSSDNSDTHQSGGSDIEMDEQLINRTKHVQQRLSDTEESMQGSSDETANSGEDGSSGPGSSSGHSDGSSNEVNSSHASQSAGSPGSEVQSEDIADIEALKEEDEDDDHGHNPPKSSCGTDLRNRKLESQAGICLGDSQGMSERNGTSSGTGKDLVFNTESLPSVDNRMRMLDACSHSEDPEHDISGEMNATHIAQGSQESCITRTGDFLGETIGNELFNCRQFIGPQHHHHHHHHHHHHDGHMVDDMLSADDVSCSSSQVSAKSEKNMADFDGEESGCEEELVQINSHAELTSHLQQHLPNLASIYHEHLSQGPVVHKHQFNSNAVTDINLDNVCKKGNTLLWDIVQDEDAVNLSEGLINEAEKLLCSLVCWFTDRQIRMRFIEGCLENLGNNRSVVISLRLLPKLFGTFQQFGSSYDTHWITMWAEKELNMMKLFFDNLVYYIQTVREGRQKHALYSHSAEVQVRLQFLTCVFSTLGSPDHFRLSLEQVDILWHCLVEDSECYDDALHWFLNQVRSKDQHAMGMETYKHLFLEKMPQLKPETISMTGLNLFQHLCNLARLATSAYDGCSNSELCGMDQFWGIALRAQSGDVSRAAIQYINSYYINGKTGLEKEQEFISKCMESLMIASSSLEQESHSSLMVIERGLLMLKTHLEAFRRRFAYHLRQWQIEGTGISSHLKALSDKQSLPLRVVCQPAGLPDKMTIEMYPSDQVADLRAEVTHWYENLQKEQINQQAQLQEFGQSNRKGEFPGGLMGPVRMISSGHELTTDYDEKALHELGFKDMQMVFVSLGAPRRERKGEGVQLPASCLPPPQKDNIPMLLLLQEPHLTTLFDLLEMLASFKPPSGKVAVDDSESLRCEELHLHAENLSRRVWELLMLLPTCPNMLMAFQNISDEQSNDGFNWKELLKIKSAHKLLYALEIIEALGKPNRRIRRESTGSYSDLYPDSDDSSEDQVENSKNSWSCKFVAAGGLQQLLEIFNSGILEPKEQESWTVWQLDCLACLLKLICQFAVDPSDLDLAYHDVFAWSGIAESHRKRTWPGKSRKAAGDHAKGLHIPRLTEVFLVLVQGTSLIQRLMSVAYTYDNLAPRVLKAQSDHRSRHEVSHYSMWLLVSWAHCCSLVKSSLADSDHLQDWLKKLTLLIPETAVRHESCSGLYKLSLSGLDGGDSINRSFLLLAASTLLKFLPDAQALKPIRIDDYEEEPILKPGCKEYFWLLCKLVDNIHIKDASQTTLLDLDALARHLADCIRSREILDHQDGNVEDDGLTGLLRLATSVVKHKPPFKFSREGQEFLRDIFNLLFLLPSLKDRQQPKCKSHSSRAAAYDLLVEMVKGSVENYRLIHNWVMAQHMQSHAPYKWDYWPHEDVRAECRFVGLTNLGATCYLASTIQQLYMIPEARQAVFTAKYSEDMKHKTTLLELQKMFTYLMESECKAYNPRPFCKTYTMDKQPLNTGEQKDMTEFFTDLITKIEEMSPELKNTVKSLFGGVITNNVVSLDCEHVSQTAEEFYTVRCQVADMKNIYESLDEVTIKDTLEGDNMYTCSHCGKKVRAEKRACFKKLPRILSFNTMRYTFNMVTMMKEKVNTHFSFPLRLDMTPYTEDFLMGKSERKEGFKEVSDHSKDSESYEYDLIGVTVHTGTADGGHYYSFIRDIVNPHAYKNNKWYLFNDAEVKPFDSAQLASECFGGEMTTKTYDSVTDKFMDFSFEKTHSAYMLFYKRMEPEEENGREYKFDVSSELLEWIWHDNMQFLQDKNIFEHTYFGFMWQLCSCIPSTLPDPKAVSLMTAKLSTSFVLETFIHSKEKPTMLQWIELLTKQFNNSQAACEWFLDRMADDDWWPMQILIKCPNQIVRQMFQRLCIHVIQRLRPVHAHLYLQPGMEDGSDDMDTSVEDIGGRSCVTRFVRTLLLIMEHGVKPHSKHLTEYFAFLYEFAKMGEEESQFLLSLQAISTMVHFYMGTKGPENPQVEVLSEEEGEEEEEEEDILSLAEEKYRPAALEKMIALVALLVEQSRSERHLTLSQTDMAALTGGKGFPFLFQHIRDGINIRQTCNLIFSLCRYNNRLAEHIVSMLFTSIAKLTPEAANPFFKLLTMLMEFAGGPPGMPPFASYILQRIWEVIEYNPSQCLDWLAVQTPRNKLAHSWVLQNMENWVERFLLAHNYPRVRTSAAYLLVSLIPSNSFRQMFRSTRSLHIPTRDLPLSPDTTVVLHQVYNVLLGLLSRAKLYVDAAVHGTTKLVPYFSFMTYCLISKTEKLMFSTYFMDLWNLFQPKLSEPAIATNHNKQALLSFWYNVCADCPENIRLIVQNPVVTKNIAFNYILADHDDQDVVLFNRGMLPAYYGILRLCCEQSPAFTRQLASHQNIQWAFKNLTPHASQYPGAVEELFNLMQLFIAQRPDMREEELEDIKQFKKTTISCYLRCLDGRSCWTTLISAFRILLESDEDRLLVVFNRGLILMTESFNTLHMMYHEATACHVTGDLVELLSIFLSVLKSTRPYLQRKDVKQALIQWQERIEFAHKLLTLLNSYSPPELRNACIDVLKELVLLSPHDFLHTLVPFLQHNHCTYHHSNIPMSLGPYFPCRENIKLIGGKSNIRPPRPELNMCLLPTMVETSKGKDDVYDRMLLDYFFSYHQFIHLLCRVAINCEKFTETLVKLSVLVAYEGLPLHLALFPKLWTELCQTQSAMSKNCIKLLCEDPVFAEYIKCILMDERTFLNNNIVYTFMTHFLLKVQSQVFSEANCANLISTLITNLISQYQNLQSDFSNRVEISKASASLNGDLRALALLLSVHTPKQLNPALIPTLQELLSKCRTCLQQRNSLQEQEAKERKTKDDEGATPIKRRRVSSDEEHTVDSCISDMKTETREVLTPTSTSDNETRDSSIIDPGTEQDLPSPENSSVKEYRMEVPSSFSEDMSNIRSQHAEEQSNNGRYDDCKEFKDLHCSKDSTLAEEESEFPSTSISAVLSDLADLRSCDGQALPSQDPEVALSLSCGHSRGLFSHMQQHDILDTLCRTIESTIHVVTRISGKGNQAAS
In short: (§1)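 HEK293T lysate (495 µg per sample, in Tris/CHAPS/IGEPAL buffer with protease inhibitors) was treated in triplicate with fragment at 200 µM or with DMSO for 3 h. It was then treated with Biotin-Ahx-Ub-VS (0.5 µM final) for 1 h. Labelled DUBs were NeutrAvidin-enriched, digested with LysC and trypsin, and run by diaPASEF LC-MS/MS. Spectronaut label-free quantities were global-median-normalised. Values are average log2 ratios fragment/DMSO by unpaired t-test, using proteins with ≥2 unique peptides.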

USP36 = target: T1, USP36 (UniProt Q9P275)
T1 sequence (whole entry): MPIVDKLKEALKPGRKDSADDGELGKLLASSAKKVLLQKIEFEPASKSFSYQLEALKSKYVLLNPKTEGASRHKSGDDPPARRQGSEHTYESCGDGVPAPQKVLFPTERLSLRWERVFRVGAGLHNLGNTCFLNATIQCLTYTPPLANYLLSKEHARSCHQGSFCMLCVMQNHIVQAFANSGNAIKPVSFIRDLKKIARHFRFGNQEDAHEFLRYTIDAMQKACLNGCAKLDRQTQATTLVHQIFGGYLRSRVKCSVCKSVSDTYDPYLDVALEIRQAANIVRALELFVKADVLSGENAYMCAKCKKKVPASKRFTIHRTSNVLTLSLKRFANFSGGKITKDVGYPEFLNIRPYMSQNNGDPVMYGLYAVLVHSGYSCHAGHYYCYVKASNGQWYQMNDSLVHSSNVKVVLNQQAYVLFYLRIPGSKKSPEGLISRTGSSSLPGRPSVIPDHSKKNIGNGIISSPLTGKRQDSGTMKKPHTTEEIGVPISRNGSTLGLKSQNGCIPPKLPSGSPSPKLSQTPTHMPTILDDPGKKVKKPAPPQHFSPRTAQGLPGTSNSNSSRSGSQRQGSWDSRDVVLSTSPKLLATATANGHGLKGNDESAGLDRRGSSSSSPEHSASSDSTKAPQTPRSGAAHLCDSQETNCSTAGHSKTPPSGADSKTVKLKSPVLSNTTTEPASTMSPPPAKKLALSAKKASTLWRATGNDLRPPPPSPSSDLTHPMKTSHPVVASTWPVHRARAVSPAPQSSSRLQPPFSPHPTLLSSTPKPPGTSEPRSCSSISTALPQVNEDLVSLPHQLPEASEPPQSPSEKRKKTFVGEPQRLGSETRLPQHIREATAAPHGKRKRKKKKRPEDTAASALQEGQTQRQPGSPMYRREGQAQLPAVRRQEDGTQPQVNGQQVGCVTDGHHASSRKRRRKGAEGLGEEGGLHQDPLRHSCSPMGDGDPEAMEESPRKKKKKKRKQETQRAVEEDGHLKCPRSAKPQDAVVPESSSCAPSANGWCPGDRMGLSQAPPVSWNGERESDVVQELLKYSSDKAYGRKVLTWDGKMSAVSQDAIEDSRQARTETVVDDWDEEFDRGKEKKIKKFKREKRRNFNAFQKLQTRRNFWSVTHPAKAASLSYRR
In short: as §1

USP38 = target: T2, USP38 (UniProt Q8NB14)
T2 sequence (whole entry): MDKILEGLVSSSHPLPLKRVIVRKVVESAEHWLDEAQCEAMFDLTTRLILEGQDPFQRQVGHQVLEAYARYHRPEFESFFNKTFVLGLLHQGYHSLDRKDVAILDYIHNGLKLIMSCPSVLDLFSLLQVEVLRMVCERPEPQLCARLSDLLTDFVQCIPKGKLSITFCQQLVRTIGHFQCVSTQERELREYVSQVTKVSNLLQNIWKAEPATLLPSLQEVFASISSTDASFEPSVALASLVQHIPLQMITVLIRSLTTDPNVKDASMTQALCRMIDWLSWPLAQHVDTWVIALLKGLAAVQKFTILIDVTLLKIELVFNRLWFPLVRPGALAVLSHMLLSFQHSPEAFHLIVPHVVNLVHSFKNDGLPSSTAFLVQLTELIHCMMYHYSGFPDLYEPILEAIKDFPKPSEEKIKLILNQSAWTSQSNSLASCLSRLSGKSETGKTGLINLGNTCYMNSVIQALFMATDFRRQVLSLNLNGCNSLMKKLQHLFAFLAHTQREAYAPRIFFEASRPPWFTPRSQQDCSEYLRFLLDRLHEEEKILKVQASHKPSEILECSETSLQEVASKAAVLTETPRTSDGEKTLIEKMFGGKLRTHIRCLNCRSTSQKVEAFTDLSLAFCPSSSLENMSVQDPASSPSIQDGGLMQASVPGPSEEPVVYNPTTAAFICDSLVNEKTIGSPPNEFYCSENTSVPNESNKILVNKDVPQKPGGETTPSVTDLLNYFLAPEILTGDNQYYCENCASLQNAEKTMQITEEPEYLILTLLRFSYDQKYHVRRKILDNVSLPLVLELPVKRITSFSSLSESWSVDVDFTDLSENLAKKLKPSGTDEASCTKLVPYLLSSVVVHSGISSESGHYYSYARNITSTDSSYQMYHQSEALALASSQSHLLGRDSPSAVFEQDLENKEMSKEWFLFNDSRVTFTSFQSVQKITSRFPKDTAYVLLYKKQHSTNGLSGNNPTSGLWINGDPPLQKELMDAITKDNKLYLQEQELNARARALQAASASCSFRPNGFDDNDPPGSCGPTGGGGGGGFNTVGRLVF
In short: as §1

USP39 = target: T3, USP39 (UniProt Q53GS9)
T3 sequence (whole entry): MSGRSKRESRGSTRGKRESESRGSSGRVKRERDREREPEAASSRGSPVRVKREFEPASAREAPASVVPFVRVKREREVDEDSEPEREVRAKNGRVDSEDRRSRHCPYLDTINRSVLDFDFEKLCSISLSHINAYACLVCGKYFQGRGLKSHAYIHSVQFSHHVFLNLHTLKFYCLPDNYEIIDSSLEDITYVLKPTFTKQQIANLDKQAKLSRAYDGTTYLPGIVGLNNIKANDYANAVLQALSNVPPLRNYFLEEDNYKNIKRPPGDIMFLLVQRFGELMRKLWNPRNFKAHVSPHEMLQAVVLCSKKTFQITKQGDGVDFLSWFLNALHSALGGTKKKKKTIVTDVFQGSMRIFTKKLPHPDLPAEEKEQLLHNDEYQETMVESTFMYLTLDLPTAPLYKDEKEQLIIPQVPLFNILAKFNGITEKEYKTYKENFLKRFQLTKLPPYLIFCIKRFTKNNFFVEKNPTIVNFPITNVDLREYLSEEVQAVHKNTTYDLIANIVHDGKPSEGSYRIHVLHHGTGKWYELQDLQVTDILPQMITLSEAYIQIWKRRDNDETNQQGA
In short: as §1

USP4 = target: T4, USP4 (UniProt Q13107)
T4 sequence (whole entry): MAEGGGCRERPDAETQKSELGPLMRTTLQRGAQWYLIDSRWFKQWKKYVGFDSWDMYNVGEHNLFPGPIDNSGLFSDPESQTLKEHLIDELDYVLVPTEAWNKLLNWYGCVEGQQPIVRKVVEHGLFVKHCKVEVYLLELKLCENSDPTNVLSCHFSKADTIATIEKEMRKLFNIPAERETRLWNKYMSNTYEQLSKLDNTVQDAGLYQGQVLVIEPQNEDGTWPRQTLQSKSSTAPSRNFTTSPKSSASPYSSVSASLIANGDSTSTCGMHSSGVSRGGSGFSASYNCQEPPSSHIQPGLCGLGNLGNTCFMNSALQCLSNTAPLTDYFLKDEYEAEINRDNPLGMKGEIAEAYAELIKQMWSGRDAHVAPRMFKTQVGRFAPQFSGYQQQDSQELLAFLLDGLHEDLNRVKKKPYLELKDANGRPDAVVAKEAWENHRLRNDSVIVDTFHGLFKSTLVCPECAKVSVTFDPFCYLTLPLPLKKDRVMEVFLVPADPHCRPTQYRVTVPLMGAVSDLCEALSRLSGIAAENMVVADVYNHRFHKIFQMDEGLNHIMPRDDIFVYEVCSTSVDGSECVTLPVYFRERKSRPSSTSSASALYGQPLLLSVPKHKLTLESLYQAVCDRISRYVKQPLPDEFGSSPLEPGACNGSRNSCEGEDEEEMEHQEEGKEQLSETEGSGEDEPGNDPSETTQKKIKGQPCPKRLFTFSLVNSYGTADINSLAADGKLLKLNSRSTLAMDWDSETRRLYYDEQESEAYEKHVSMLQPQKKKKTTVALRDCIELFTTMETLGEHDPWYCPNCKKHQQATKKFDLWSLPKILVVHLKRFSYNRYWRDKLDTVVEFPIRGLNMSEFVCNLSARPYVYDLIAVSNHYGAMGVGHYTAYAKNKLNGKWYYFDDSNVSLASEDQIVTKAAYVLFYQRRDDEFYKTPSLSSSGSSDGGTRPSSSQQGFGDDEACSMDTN
In short: as §1

Measured: log2 ratio of Biotin-Ahx-Ub-VS probe labelling

Cc1cccc(NC(=O)CCl)c1C
inactive: USP34 -0.304 | USP36 -0.363 | USP38 -0.389 | USP39 -0.513 | USP4 -0.269
